The assay can be described thus: compound activity on host-cell Toxoplasma growth – dose response (AID 1259420).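 Further: host cells were HeLa; final incubation lasted 72 hours.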 Particulars: Toxoplasma gondii growth in host cells, no IFN-gamma.

“And” between values parts separate entries of the source, which are not always exact repeats. Equal entries are not always repeated. The whole screen tested about 1,000 compounds, of which about 250 (25%) were called active. Not shown: some 31% with an inconclusive outcome. These entries were drawn from the full list. Potency and affinity values are given separately. Unmarked numbers belong to inactive results. How the calls were made is not given here. Numbered stars: 1 amine (or outer) side, 2 acyl side, 3 side chain; on linkers, the order of the positions; unused ones are H or OH. Bridge positions count the residues as written; N and C are the ends. Square brackets hold non-standard residues; d marks the D form. Peptide text beside a SMILES is read from it. * marks the point of attachment. ξ: configuration not given here. pTerphenylCO(4''-OnC5H11) = CCCCCOc1ccc(-c2ccc(-c3ccc(C(=O)*)cc3)cc2)cc1; ξOrn(4,5-diOH) = O=C(C(CC(O)C(O)N[*:3])N[*:1])[*:2]; ξhTyr(βξ-OH,γξ-OH) = NC(C(=O)O)C(O)C(O)c1ccc(O)cc1; ξPro(3ξ-OH,4ξ-Me) = CC1CNC(C(=O)O)C1O; Hyp = O=C(O)[CH]1C[CH](O)CN1

For the compound `OC1(c2cccc(C(F)(F)F)c2)CCN(Cc2ccc3[nH]ccc3c2)CC1`, the max activity (at 19.5 µM unless noted) is 6.52% [at 0.16 µM].

Regarding `O=C(Cc1cccnc1)N1CC(=O)N2[C@H](CO)[C@@H](c3ccc(C#CC4CCCCC4)cc3)[C@@H]2C1`, the max activity was -7.69% (at 0.6 µM) and 16.4% (at 19.5 µM).

Turning to `Cc1cc(C(=O)N2CCC(c3cc4c(ncn4C)c(NCC4CC4)n3)CC2)ccc1Cl`, the max activity (at 19.5 µM unless noted) was 13.8%.

On to `O=S(=O)(c1ccc(F)cc1)N1CCCCN2[C@H](C1)[C@H](c1ccc(-c3cncnc3)cc1)[C@@H]2CO`, for which, where the note is “at 19.5 µM unless noted”, the max activity was 22.3%.

`Cc1ccccc1S(=O)(=O)N1CCCCN2[C@H](C1)[C@@H](c1ccc(C#CCN(C)C)cc1)[C@@H]2CO`: the max activity (at 19.5 µM unless noted) is -29.9% [at 10 µM].

Turning to `Cc1ccccc1S(=O)(=O)N1CCCCN2[C@@H](CO)[C@@H](c3ccc(C#CCN(C)C)cc3)[C@@H]2C1`, for the setting “at 19.5 µM unless noted”, the max activity was 48.3%.

As for `Cc1ccccc1-c1ccc([C@H]2[C@H]3CN(S(=O)(=O)Cc4ccccc4)CCCCN3[C@H]2CO)cc1`, for the setting “at 19.5 µM unless noted”, the max activity was 24.5%.

On to `COc1cccc(-c2ccc([C@H]3[C@H](CO)N4C(=O)CN(C(=O)c5cccnc5)C[C@@H]34)cc2)c1`, for which the max activity (at 19.5 µM unless noted) is -9.74% [at 1.2 µM].

Take `O=C(C1CCOCC1)N1CC(=O)N2[C@@H](CO)[C@H](c3ccc(/C=C/c4ccccc4)cc3)[C@@H]2C1`: under “at 19.5 µM unless noted”, the max activity was 7.51% [at 5 µM].

With `CC(=O)N1CCC(N(C)Cc2cc(C(C)(C)C)n[nH]2)CC1`, under “at 19.5 µM unless noted”, the max activity is -9.85%.

Regarding `COCC(=O)N1CCC2(CC1)CC1(CCN(CC(C)C)CC1)C(=O)N2C`, the max activity (at 19.5 µM unless noted) was -12.4% [at 10 µM].

Take `O=S(=O)(c1ccccc1F)N1CC[C@@H]2[C@H](CO)Nc3ccc(C4=CCCCC4)cc3[C@@H]21`: under “at 19.5 µM unless noted”, the max activity is -15.7% [at 5 µM].

For `COc1cccc(S(=O)(=O)N2CC[C@@H]3[C@H]2c2cc(C#Cc4cccnc4)ccc2N[C@@H]3CO)c1`, under “at 19.5 µM unless noted”, the max activity is 17.4%.

Regarding `CNC(=O)NCC1CCC2(CCN(Cc3ccccc3)CC2)CO1` (configuration not stated), for the setting “at 19.5 µM unless noted”, the max activity is -9.71% [at 2.6 µM].

On to `OC[C@H]1[C@H](c2ccc(-c3cccc(F)c3)cc2)[C@H]2CN(Cc3cncnc3)CCCCN21`, for which, where the note is “at 19.5 µM unless noted”, the max activity is 16.3%.

Consider `N#Cc1c(N2C[C@@H]3NCCO[C@H]3C2)c(F)cc2c(=O)c(C(=O)O)cn(C3CC3)c12`, for which, where the note is “at 19.5 µM unless noted”, the max activity was 9.32% [at 1.2 µM].

As for `Cc1ccc(N2CCC[C@]3(C(=O)O)CN(CCN(C)C)C[C@H]3C2)nn1`, the max activity (at 19.5 µM unless noted) is -23.7% [at 5 µM].

In the case of `COc1cccc(-c2nn(CC3CC3)c3c2[C@@H]2CN(Cc4ccccc4)C[C@@H]2C3)c1`, the max activity (at 19.5 µM unless noted) is 19.1%.

Regarding `Cc1ccc(Cl)cc1N(CC(=O)Nc1c(F)cccc1F)S(C)(=O)=O`, where the note is “at 19.5 µM unless noted”, the max activity was 8.21% [at 1.2 µM].

For `CC(=O)NCC(=O)N1CCC2(CC1)CC(c1ccccc1)C(=O)N2` (configuration not stated), the max activity (at 19.5 µM unless noted) was -12.4% [at 10 µM].

Turning to `CN(C)CCO[C@@H]1CN(C(=O)Cc2ccsc2)[C@H]2CCCO[C@@H]12`, for the setting “at 19.5 µM unless noted”, the max activity was -11.4% [at 10 µM].

Regarding `CN1CCN(C(=O)Cc2ccsc2)Cc2cccnc21`, the max activity (at 19.5 µM unless noted) was -16.3% [at 2.6 µM].

For `Cc1ccsc1C(=O)N1CCc2nc(-c3cnn(C)c3)nc(NC(C)C)c2C1`, the max activity (at 19.5 µM unless noted) is -6.87%.

For the compound `Cc1ccccc1-c1ccc([C@@H]2[C@H]3CN(C(=O)c4ccncc4)CC(=O)N3[C@H]2CO)cc1`, under “at 19.5 µM unless noted”, the max activity is 7.3% [at 5 µM].

As for `CN1[C@@H]2Cn3c(ccc(/C=C/c4ccccc4)c3=O)[C@H]1[C@@H](C(=O)NC1Cc3ccccc3C1)[C@@H]2CO`, the max activity (at 19.5 µM unless noted) was -16.6% [at 2.6 µM].

As for `Cc1cnn(C(C)C(=O)N2CCc3[nH]nc(-c4ccc(F)c(F)c4)c3C2)c1` (configuration not stated), the max activity (at 19.5 µM unless noted) is 14% [at 0.16 µM].

Consider `Nc1ccc(S(=O)(=O)NC(=O)c2ccccc2)cc1`, for which the max activity (at 19.5 µM unless noted) is 6.39% [at 0.3 µM].

Take `CO[C@H]1CCN(c2ccc(C)nn2)[C@H]1Cc1cnn(C)c1`: the max activity (at 19.5 µM unless noted) is 46.8%.

Take `C[C@]12CCC3=C4CCC(=O)C=C4CC[C@H]3[C@@H]1CC[C@@]2(O)CC#N`: the max activity (at 19.5 µM unless noted) is -3.24% [at 0.3 µM].

For `C=CCO[C@@H]1CCN(c2cc(OC)ncn2)[C@H]1Cc1cnn(C)c1`, for the setting “at 19.5 µM unless noted”, the max activity was -8.84% [at 5 µM].

`Cc1nnc(N2C[C@@H](Oc3ncccc3F)[C@@H]3OCCC[C@@H]32)s1`: the max activity (at 19.5 µM unless noted) was -11.4% [at 0.16 µM].

For `Cc1ccc(-c2cc(C(F)(F)F)nn2-c2ccc(S(N)(=O)=O)cc2)cc1`, the max activity (at 19.5 µM unless noted) was -6.96% [at 0.08 µM].

Regarding `COc1ccc(CN2C[C@@H]3C[C@H](C(=O)Nc4ccccc4)[C@@H](C2)O3)cc1`, the max activity (at 19.5 µM unless noted) was 24.7%.

Turning to `CCCNC(=O)C[C@H]1CC[C@@H]2[C@H](COC[C@H](O)CN2C(=O)Nc2ccc(Cl)c(Cl)c2)O1`, the max activity (at 19.5 µM unless noted) was 22.5%.

`CCCNC(=O)[C@@H]1[C@@H](CO)[C@@H]2Cn3c(ccc(C4=CCCCC4)c3=O)[C@@H]2N1Cc1ccccc1F`: the max activity (at 19.5 µM unless noted) was 15.2%.

In the case of `O=C(c1ccc[nH]1)N1CCC2(CC1)COCCN(c1ncccn1)C2`, the max activity is -14% (at 10 µM) and 9.97% (at 19.5 µM).

For `CC(C)CCN1Cc2c(C(=O)NC3CCCCC3)ncn2-c2ccccc2S1(=O)=O`, the max activity (at 19.5 µM unless noted) is 17.3%.

In the case of `CO[C@@H]1CCN(c2ncccn2)C[C@@H]1Cc1cccc(C)c1`, the max activity (at 19.5 µM unless noted) is 13.3%.

As for `CCCCCOc1ccc(-c2ccc(-c3ccc(C(=O)NC4CC(O)C(O)NC(=O)C5C(O)C(C)CN5C(=O)C(C(C)O)NC(=O)C(C(O)C(O)c5ccc(O)cc5)NC(=O)C5CC(O)CN5C(=O)C(C(C)O)NC4=O)cc3)cc2)cc1` (stereo not drawn) ({pTerphenylCO(4''-OnC5H11)}-[ξOrn(4,5-diOH)]T[Hyp][ξhTyr(βξ-OH,γξ-OH)]T[ξPro(3ξ-OH,4ξ-Me)]; lactam 1-C; configuration not given here), under “at 19.5 µM unless noted”, the max activity is 7.96% [at 0.6 µM].

Turning to `O=C1N(c2ccccc2)c2ccccc2C1(Cc1ccncc1)Cc1ccncc1`, the max activity (at 19.5 µM unless noted) is -9.88% [at 5 µM].

In the case of `C/C=C/c1ccc(C2[C@H]3CNC[C@@H]2N3S(=O)(=O)c2ccccc2C)cc1` (some centres not stated), the max activity (at 19.5 µM unless noted) was 20.6%.

In the case of `O=C(C[C@H]1CC[C@H]2[C@@H](COC[C@@H](O)CN2Cc2cc(F)ccc2F)O1)NCc1ccc(Oc2ccccc2)cc1`, the max activity (at 19.5 µM unless noted) was 24%.

As for `O=C(C[C@@H]1CC[C@@H]2[C@H](COC[C@@H](O)CN2C(=O)Nc2cc(Cl)cc(Cl)c2)O1)N1CCOCC1`, the max activity (at 19.5 µM unless noted) was -20.4% [at 10 µM].

As to `O=C(C[C@@H]1CC[C@H]2[C@@H](COC[C@H](O)CN2Cc2ccc(Oc3ccccc3)cc2)O1)N1CCN(c2ccccc2)CC1`, the max activity (at 19.5 µM unless noted) is -11.8% [at 1.2 µM].

Turning to `O=C(C[C@@H]1CC[C@@H]2[C@H](COC[C@H](O)CN2S(=O)(=O)c2ccccc2F)O1)N1CCC(Cc2ccccc2)CC1`, the max activity (at 19.5 µM unless noted) is -4.67% [at 0.3 µM].

Regarding `O=C(C[C@H]1CC[C@@H]2[C@H](COC[C@H](O)CN2Cc2cc(F)ccc2F)O1)NCc1ccc(Oc2ccccc2)cc1`, the max activity (at 19.5 µM unless noted) is 29.1% [at 10 µM].

For the compound `O=C(C[C@H]1CC[C@@H]2[C@H](COC[C@@H](O)CN2Cc2ccc(Oc3ccccc3)cc2)O1)N1CCN(c2ccccc2)CC1`, the max activity (at 19.5 µM unless noted) was 17.6%.

As for `O=C(C[C@H]1CC[C@H]2[C@@H](COC[C@H](O)CN2S(=O)(=O)c2ccccc2)O1)NCC1CCCCC1`, for the setting “at 19.5 µM unless noted”, the max activity is -7.1% [at 0.3 µM].

`CCCNC(=O)C[C@H]1CC[C@H]2[C@@H](COC[C@@H](O)CN2C(=O)Nc2ccc(Cl)c(Cl)c2)O1`: the max activity (at 19.5 µM unless noted) was -10.6% [at 10 µM].

Regarding `O=C(C[C@H]1CC[C@H]2[C@@H](COC[C@H](O)CN2Cc2ccc(Oc3ccccc3)cc2)O1)N1CCN(c2ccccc2)CC1`, where the note is “at 19.5 µM unless noted”, the max activity was 19.6%.

Turning to `CCCNC(=O)[C@H]1[C@H](CO)[C@H]2Cn3c(ccc(C4=CCCCC4)c3=O)[C@H]2N1Cc1ccccc1F`, the max activity (at 19.5 µM unless noted) is 26.7%.

For `CCC(=O)N1CC(=O)N2[C@@H](CO)[C@H](c3ccc(C#CCC(C)C)cc3)[C@@H]2C1`, for the setting “at 19.5 µM unless noted”, the max activity was -4.73% [at 2.6 µM].

Consider `Cc1ccccc1-c1ccc(C2[C@@H]3CN(Cc4cncnc4)C[C@H]2N3)cc1` (some centres not stated), for which, under “at 19.5 µM unless noted”, the max activity was -6.61% [at 10 µM].

With `COc1cccc(-c2ccc(C3[C@@H]4CN(C(=O)C5CCCCC5)C[C@H]3N4)cc2)c1` (some centres not stated), for the setting “at 19.5 µM unless noted”, the max activity was 23.3%.

For `COc1cccc(-c2ccc(C3[C@@H]4CN(Cc5ccccn5)C[C@H]3N4)cc2)c1` (some centres not stated), under “at 19.5 µM unless noted”, the max activity was 36.5%.

With `N#Cc1ccc(-c2ccc(C3[C@@H]4CN(C(=O)C5CCCCC5)C[C@H]3N4)cc2)cc1` (some centres not stated), the max activity (at 19.5 µM unless noted) was 18.4%.

Turning to `COc1cc(CN2C[C@@H]3N[C@H](C2)C3c2ccc(-c3ccc(C#N)cc3)cc2)cc(OC)c1` (some centres not stated), the max activity (at 19.5 µM unless noted) was 9.2% [at 10 µM].

With `CS(=O)(=O)N1C[C@@H]2N[C@H](C1)[C@@H]2c1ccc(-c2ccccc2)cc1`, the max activity (at 19.5 µM unless noted) is 14.6% [at 2.6 µM].

Take `Cn1cnc(S(=O)(=O)N2C[C@@H]3N[C@H](C2)C3c2ccc(-c3ccccc3F)cc2)c1` (some centres not stated): the max activity (at 2.35 µM) was 9.35% and the max activity (at 19.5 µM) was 18.7%.

In the case of `N#Cc1ccc(-c2ccc(C3[C@@H]4CN(S(=O)(=O)c5ccc(F)cc5)C[C@H]3N4)cc2)cc1` (some centres not stated), for the setting “at 19.5 µM unless noted”, the max activity is 31.5% and 12.6% and 34.4%.

Take `O=C1CC2C(CCN2Cc2ccc(F)cc2)N1CCN1CCOCC1` (configuration not stated): the max activity (at 19.5 µM unless noted) was -8.01% [at 5 µM].

Take `O=C(Cc1ccccn1)N1CC(=O)N2[C@H](C1)[C@@H](c1ccc(C#CCC3CCCC3)cc1)[C@@H]2CO`: the max activity (at 19.5 µM unless noted) was 30% [at 21 µM].

Regarding `COC[C@H](N)C(=O)N1CCC(Cc2nnc(SC)n2C)CC1`, under “at 19.5 µM unless noted”, the max activity was 7.97% [at 0.16 µM].

As for `CCCNC(=O)[C@@H]1[C@@H](CO)[C@@H]2Cn3c(ccc(/C=C/c4ccccc4)c3=O)[C@@H]2N1CC1CC1`, the max activity (at 19.5 µM unless noted) was -5.81% [at 10 µM].
